Measurements from the supplement of paper PMC10849652.
Of roughly 8,800 targets only a part is listed; those with a hit were picked by preference. About 0.5% of all pairs of compound and target were hits.

Experiments:
Experiment in all cases: log2 fold change, soluble protein after heating vs DMSO (PISA); higher = thermal stabilisation; K562 lysate, 10 uM; active = over 0.2 and 3.5 SD of the protein, either way, in both replicates (recomputed)
[1] = compound: C1=CC=C(C=C1)[C@H](COC2=CC3=C(C=C2)NC(=O)N3)NC(=O)C4=CC=CN(C4=O)CC5=CC(=C(C=C5)F)F
Summary of the method: (§1)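 Pellets of K562 cells were dounce-homogenised in PBS pH 7.4 with 1 mM MgCl2, and the crude extract was held at 1 mg/mL protein for a 30 min treatment with 10 μM compound. Aliquots were heated for 3 min over 48°C-58°C and pooled before NP-40 was added to 0.5% at 4°C. The supernatant from 21,000xg for 90 min was quantified by TMTpro 16plex LC-MS/MS with channel sums equalised. Values are reported from duplicates as log-two fold change in thermal stability relative to solvent controls.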

[2] = compound: CC1=C(SC2=C1C(=N[C@H](C3=NN=C(N32)C)CC(=O)N)C4=CC=C(C=C4)Cl)C
Summary of the method: as §1

[3] = compound: CC1=C2C(=CC=C1)N=C(N(C2=O)C3=CC=CC=C3C)CN4C=NC5=C(N=CN=C54)N
Summary of the method: as §1

[4] = compound: Cc1sc2c(c1C)C(c1ccc(Cl)cc1)=N[C@@H](CC(=O)OC(C)(C)C)c1nnc(C)n1-2
Summary of the method: as §1

[5] = compound: c1ccc([C@@H]2C[C@H]2NC2CCNCC2)cc1
Summary of the method: as §1

Measured: log2 fold change

MECR (UniProt Q9BV79)
UniProt Q9BV79, sequence (Q9BV79 whole entry, looked up): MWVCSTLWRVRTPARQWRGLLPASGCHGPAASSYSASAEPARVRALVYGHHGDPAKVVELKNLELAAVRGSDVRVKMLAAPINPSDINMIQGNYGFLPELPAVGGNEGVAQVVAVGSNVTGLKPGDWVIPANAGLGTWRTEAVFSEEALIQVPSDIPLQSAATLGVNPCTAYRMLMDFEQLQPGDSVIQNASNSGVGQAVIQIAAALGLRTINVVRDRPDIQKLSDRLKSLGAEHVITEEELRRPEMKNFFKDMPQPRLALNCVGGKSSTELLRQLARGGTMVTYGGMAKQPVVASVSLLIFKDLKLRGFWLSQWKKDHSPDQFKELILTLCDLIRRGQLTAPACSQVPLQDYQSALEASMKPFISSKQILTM
inactive: [1] -0.001 | [2] 0.013 | [3] 0.047 | [4] -0.048 | [5] 0.005

MANEA (UniProt Q5SRI9)
UniProt Q5SRI9, sequence (Q5SRI9 whole entry, looked up): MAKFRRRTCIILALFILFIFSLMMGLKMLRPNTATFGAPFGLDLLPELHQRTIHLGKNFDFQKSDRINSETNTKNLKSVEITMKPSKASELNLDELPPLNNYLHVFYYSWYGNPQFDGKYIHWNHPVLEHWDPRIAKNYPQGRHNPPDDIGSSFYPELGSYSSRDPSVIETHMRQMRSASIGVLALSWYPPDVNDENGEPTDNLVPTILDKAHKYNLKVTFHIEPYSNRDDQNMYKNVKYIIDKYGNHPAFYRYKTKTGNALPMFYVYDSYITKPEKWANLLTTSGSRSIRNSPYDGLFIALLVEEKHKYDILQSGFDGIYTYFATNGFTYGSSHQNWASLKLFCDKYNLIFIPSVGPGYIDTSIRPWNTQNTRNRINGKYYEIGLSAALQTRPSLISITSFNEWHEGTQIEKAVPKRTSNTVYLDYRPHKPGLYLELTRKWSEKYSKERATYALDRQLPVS
inactive: [1] 0.146 | [2] -0.009 | [3] 0.044 | [4] 0.029 | [5] -0.161

MPZL1 (UniProt O95297)
UniProt O95297, sequence (O95297 whole entry, looked up): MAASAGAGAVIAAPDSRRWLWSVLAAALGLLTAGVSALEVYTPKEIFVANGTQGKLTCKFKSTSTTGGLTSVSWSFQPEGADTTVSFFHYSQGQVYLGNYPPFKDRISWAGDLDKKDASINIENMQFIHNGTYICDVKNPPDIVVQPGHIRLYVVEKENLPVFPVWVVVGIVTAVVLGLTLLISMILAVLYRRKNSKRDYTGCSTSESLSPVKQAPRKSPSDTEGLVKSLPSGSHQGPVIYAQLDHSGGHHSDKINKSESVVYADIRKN
inactive: [1] 0.056 | [2] 0.006 | [3] -0.068 | [4] -0.042 | [5] 0.125

MAP2K5 (UniProt Q13163)
UniProt Q13163, sequence (Q13163 whole entry, looked up): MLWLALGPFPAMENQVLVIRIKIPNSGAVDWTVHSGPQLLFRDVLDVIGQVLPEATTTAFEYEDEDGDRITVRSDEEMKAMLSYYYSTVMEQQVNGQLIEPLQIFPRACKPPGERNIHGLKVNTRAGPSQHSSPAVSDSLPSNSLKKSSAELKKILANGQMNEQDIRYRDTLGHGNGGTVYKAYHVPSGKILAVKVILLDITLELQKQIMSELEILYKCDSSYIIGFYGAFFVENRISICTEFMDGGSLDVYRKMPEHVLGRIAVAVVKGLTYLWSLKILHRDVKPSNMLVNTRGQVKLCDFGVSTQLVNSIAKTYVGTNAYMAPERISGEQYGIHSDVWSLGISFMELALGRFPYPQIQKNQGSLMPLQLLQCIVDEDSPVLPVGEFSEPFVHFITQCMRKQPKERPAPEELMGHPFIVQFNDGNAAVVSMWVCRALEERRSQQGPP
inactive: [1] -0.046 | [2] 0.155 | [3] -0.045 | [4] -0.407 | [5] -0.02

MBD2 (UniProt Q9UBB5)
UniProt Q9UBB5, sequence (Q9UBB5 whole entry, looked up): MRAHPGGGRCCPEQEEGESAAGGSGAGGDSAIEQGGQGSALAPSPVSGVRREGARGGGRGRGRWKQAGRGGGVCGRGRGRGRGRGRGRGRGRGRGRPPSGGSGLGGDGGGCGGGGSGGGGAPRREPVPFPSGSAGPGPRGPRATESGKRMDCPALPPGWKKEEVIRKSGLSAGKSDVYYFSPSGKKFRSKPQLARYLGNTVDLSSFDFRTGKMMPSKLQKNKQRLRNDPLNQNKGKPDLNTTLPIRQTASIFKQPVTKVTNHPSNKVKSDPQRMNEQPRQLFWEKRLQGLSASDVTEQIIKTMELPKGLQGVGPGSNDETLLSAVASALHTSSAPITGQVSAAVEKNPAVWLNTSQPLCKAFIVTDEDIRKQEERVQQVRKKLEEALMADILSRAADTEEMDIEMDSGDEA
inactive: [1] 0.042 | [2] 0.008 | [3] -0.028 | [4] 0.065 | [5] 0.027

LLGL1 (UniProt Q15334)
UniProt Q15334, sequence (Q15334 whole entry, looked up): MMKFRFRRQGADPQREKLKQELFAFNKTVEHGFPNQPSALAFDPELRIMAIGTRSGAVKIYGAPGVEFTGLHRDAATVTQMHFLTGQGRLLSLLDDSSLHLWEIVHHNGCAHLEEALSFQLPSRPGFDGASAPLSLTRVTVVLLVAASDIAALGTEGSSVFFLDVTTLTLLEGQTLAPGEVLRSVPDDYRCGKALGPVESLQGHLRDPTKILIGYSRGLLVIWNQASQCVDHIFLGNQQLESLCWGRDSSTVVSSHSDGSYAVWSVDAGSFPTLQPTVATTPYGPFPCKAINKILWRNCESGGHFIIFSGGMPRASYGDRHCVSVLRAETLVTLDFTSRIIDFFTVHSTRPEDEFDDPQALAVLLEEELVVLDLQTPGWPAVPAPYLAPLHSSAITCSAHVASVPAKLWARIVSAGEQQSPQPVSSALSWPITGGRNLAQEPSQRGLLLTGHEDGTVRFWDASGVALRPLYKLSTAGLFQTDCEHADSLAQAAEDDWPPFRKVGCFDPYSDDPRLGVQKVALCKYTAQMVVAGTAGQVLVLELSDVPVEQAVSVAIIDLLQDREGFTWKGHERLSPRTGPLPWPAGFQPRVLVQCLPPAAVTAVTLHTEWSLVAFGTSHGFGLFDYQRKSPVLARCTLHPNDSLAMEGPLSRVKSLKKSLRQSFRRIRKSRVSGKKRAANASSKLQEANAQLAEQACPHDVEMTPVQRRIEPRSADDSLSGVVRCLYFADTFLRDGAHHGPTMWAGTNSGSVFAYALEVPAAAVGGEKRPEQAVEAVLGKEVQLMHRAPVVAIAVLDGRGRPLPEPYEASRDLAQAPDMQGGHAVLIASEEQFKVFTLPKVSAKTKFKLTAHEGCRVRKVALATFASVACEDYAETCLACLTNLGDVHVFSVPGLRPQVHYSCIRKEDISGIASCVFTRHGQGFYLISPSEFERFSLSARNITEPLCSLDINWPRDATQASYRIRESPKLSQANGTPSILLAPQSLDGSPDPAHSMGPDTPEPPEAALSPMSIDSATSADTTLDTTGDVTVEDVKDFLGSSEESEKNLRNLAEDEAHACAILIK
inactive: [1] 0.038 | [2] 0.052 | [3] 0.024 | [4] -0.056 | [5] 0.074

MAP7D3 (UniProt Q8IWC1)
UniProt Q8IWC1, sequence (Q8IWC1 whole entry, looked up): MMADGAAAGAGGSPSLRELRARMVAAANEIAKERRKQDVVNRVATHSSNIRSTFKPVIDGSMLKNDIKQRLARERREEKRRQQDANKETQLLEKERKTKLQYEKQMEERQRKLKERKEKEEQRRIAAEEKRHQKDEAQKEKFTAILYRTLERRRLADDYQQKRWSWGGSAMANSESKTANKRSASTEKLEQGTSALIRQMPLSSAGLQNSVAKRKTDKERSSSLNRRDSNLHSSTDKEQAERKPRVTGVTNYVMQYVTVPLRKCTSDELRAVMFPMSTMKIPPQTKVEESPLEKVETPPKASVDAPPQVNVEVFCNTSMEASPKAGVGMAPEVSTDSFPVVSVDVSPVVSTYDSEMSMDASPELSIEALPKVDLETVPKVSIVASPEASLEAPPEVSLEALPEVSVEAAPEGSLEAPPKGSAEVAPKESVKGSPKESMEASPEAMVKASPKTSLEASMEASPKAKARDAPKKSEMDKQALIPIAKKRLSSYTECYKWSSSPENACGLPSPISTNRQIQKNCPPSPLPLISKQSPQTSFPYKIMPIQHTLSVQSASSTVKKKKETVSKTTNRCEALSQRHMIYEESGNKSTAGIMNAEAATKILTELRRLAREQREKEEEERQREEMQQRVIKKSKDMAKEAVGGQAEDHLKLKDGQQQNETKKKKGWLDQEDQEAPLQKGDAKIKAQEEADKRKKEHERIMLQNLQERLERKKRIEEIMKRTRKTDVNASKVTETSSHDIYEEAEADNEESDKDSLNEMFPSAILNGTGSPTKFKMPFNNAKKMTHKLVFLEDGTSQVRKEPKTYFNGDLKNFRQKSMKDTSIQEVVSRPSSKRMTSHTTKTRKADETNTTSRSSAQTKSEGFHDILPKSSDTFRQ
inactive: [1] 0.056 | [2] 0.057 | [3] -0.091 | [4] 0.015 | [5] -0.05

MITD1 (UniProt Q8WV92)
UniProt Q8WV92, sequence (Q8WV92 whole entry, looked up): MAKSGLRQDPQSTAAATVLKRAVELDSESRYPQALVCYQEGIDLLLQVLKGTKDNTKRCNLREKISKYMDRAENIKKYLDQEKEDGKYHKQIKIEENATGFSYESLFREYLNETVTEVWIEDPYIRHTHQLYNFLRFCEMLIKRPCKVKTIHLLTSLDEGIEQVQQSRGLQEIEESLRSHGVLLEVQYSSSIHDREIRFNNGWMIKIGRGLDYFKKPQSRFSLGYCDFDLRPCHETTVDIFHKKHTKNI
inactive: [1] -0.036 | [2] -0.038 | [3] -0.015 | [4] -0.026 | [5] 0.117

MAPK3 (UniProt P27361)
UniProt P27361, sequence (P27361 whole entry, looked up): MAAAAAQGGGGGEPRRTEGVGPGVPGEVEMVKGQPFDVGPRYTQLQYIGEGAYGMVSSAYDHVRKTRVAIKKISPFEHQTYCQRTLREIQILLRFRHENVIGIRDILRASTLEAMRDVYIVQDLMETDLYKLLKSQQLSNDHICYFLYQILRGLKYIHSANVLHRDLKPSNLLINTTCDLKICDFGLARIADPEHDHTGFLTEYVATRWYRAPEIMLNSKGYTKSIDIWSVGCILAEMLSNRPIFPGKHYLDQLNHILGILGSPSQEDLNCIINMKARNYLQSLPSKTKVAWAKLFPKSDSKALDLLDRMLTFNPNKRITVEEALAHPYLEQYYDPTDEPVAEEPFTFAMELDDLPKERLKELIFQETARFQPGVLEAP
inactive: [1] 0.008 | [2] 0.006 | [3] -0.05 | [4] 0.036 | [5] -0.048
